# PubChem BioAssay (NCATS)
# A number with no mark means an inactive call. Inconclusive results are not listed. Where a call stands in place of a potency, no number is given. Activity calls are given as the source filed them. Unless noted, calls come from the whole dose curve; as a rule, active = well fitted curve in the direction sought with a large enough effect; inconclusive = small, poorly fitted or top-dose-only effect, or another doubt; inactive = no such curve, though single readings can be large; an effect the other way counts as inactive or inconclusive.
# Assays:
# [1] = qHTS of Nrf2 Activators: LOPAC Validation (AID 624149)
# Method in brief: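 ARE reporter activation measured in AREc32 firefly luciferase cells after 24 hr compound exposure; Steady-Glo luminescence.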
# [2] = HTS Assay for Allosteric Antagonists of the Human D2 Dopamine Receptor: Hit Validation in HTRF (AID 624455);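 note: stable D1 dopamine receptor cell line scored for blocking the D1 response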
# Method in brief: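 Signal from an HTRF read-out in D1-expressing stable cells gave hit activity as inhibition of the D1 response.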
# [3] = target: Arylsulfatase A (Homo sapiens) (UniProt P15289); assay: qHTS screen for enhancers of Arylsulfatase A (ASA1): LOPAC Validation Assay (AID 720538); note: potency is the fitted concentration of half-maximal effect
# Arylsulfatase A (Homo sapiens), sequence (P15289 whole entry, looked up): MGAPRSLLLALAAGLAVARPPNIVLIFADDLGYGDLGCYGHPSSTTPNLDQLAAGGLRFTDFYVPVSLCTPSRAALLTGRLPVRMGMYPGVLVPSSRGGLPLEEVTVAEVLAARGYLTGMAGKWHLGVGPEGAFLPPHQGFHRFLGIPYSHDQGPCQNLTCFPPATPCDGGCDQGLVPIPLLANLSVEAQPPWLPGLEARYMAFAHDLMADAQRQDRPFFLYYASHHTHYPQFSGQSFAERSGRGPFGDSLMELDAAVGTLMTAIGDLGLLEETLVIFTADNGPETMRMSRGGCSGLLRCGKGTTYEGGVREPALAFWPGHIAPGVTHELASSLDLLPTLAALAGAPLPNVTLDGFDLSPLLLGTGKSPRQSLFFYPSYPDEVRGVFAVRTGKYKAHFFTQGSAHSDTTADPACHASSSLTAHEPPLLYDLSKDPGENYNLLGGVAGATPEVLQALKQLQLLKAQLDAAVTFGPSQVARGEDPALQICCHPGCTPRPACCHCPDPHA
# Method in brief: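 Read-out: fluorescence at Ex=525/Em=598 nm after 1N NaOH final stop. Patient fibroblasts carrying ASA-I179S had 48h compound exposure, then 14h room-temperature pNCS hydrolysis (0.5mM final) in lysis buffer. Signal increase = enhanced activity.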
# [4] = qHTS for compounds that reverse cellular toxicity of Amyloid beta (A-beta) peptide in yeast: LOPAC Validation Assay (AID 720559)
# Method in brief: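 OD600 growth readout after 48 hr at 30 C; A-beta-toxic yeast plus pinned compounds in medium. Normalization: DMSO = negative, equimolar FeCl3 + clioquinol = positive.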
# [5] = qHTS for Activators of Parkin Expression: LOPAC Validation Assay (FLuc Reporter) (AID 720573)
# Method in brief: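 FLuc luminescence read-out from a neuronal line expressing a Parkin-promoter-driven coincidence reporter. Cells treated 24 h at 37 C, 5% CO2 with compounds at 7 concentrations; signal increase normalized to DMSO and positive control.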
# [6] = target: T1, Hexokinase-4 (Homo sapiens) + Glucokinase regulatory protein (Homo sapiens) (UniProt P35557+Q14397); assay: qHTS assay for inhibitors of recombinant human GCK-GKRP interaction: Diaphorase-coupled assay (AID 743205)
# T1 sequence (P35557 whole entry, looked up): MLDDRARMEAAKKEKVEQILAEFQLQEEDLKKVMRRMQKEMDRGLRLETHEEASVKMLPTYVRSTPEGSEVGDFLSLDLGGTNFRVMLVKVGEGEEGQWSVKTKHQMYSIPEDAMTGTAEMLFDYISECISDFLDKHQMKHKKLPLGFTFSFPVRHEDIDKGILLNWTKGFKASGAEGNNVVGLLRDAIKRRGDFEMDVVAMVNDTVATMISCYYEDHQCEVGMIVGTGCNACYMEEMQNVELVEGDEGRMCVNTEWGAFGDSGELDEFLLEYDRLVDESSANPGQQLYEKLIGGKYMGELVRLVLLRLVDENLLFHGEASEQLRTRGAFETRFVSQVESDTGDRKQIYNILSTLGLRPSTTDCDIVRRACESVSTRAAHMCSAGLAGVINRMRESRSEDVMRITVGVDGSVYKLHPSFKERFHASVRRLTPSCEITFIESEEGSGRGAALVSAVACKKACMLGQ
# T1 sequence (Q14397 whole entry, looked up): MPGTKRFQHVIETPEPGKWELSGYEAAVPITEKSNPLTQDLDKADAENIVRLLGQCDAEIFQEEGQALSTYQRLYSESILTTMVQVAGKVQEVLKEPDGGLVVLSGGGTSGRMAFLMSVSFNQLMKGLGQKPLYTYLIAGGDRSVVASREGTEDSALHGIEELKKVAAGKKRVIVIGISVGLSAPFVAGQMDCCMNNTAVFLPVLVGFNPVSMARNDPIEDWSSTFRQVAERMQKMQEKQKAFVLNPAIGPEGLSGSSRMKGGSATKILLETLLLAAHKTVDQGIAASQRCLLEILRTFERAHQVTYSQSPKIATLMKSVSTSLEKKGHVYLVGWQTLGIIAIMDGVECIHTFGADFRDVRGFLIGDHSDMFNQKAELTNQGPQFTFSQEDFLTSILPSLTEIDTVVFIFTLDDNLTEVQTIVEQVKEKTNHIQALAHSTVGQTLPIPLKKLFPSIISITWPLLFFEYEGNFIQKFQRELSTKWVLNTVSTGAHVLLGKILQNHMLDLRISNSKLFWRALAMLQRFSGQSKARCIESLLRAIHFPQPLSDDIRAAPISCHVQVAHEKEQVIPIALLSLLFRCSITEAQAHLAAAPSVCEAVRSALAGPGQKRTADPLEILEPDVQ
# Method in brief: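 Resorufin fluorescence (525/590 nm), read each minute over 30 min, reports GCK activity coupled via G6PDH and diaphorase. Reaction: 10 nM GST-GCK, 10 nM FLAG-GKRP, 5 mM glucose, 0.4 mM ATP, 0.15 mM NADP+, 0.1 mM resazurin.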
# [7] = target: T1, Hexokinase-4 (Homo sapiens) + Glucokinase regulatory protein (Homo sapiens); assay: qHTS assay for inhibitors of recombinant human GCK-GKRP interaction: ADP-Glo assay (AID 743206)
# Method in brief: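 GST-GCK and FLAG-GKRP (15 nM each in the dispensed mix, with 2 uM S6P) react with 0.4 mM ATP and 5 mM glucose (final) in Hepes pH 7.6 for 60 min at room temperature. ADP is measured by ADP-Glo luminescence.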
# [8] = target: T1, Hexokinase-4 (Homo sapiens) + Glucokinase regulatory protein (Homo sapiens); assay: qHTS assay for inhibitors of recombinant human GCK-GKRP interaction: HTRF assay (AID 743207)
# Method in brief: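 HTRF read-out (ex 320 nm; 615/665 nm emission) after 60 min RT equilibration of 5 nM GST-GCK, 5 nM FLAG-GKRP, 2 uM S6P, compound and anti-FLAG/anti-GST detection antibodies; signal normalized between DMSO wells with and without GCK.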
# [9] = Natriuretic polypeptide receptor (hNpr1) antagonism - Pilot counterscreen GloSensor control cell line (AID 1347045; calls by dose curve; note: potency is the fitted concentration of half-maximal effect)
# Method in brief: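 This counterscreen uses HEK293 cells expressing the GIP/pGS-40F cGMP biosensor. Compound-treated cells are challenged with 50 uM sodium nitroprusside, and the luciferase signal is compared before and after stimulation.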
# [10] = target: Atrial natriuretic peptide receptor 1 (Homo sapiens) (UniProt P16066); assay: Natriuretic polypeptide receptor (hNpr1) antagonism - Pilot screen (AID 1347049; calls by dose curve;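 note: agonist-evoked cGMP luminescence read 20 min after hNppA addition; potency is the fitted concentration of half-maximal effect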)
# Method in brief: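 HEK293 cells co-expressing hNpr1 and the GloSensor pGS-40F cGMP luciferase sensor were preloaded with 2% GloSensor reagent for 2 h. Compounds were added for 30 min at room temperature, then cells were stimulated with 0.1 nM hNppA for 20 min before luminescence readout.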
# [11] = target: Atrial natriuretic peptide receptor 2 (Homo sapiens) (UniProt P20594); assay: Natriuretic polypeptide receptor (hNpr2) antagonism - Pilot subtype selectivity assay (AID 1347050; calls by dose curve; note: potency is the fitted concentration of half-maximal effect)
# Method in brief: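 cGMP-sensor HEK293/hNpr2 cells; 2% GloSensor reagent 2 h RT; compounds 30 min; baseline luminescence read; 1 nM hNppC agonist 20 min RT; final luminescence read by CCD camera. Antagonism = reduced post-agonist signal.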
# [12] = target: T2, Tyrosine-protein phosphatase non-receptor type substrate 1 (Homo sapiens) + Leukocyte surface antigen CD47 (Homo sapiens) (UniProt P78324+Q08722); assay: CD47-SIRPalpha protein protein interaction - LANCE assay qHTS validation (AID 1347057; active = well fitted curve in the direction sought with a large enough effect in the signal ratio, with a control signal flat, not every such curve was filed as active; the % refers to the signal ratio; note: series mostly up to about 38 µM)
# T2 sequence (P78324 whole entry, looked up): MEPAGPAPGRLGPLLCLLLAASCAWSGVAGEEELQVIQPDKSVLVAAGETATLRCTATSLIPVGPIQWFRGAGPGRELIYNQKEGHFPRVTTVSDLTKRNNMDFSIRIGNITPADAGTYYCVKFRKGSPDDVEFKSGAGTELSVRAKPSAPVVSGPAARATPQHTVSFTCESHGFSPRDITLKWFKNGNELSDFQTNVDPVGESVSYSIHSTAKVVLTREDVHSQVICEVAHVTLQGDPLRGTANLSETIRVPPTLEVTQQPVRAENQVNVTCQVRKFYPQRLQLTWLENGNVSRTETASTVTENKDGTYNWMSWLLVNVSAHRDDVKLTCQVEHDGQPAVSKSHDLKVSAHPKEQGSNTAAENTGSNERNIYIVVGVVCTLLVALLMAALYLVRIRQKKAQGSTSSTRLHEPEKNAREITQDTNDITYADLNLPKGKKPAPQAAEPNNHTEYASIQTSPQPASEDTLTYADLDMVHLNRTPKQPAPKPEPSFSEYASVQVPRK
# T2 sequence (Q08722 whole entry, looked up): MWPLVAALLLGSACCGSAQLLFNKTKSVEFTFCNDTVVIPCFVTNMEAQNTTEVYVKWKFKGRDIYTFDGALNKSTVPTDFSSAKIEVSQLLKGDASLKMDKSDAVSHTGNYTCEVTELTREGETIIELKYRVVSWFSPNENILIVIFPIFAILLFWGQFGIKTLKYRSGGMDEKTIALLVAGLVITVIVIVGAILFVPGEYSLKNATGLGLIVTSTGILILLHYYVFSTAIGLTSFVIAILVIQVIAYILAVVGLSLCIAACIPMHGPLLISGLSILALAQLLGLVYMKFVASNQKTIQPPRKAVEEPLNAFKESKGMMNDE
# Method in brief: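 First, His-tagged CD47 and Eu-labelled anti-His antibody met the compound for 30 min; next, site-specifically biotinylated SIRPalpha was added for 30 min; finally streptavidin-APC was added before reading the TR-FRET ratio.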
# [13] = target: T2, Tyrosine-protein phosphatase non-receptor type substrate 1 (Homo sapiens) + Leukocyte surface antigen CD47 (Homo sapiens); assay: CD47-SIRPalpha protein protein interaction - HTRF assay qHTS validation (AID 1347058; active = well fitted curve in the direction sought with a large enough effect in the signal ratio, not every such curve was filed as active; the % refers to the signal ratio; note: series mostly up to about 38 µM)
# Method in brief: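 TR-FRET read (Ch1/Ch2 ratio) of soluble extracellular CD47 and Avi-biotinylated SIRPalpha domains in PBS pH 7.4 with 0.05% IGEPAL; 7-point compound titration. Sequential 30 min room-temperature steps; non-biotinylated SIRPalpha as control inhibitor.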
# [14] = target: T2, Tyrosine-protein phosphatase non-receptor type substrate 1 (Homo sapiens) + Leukocyte surface antigen CD47 (Homo sapiens); assay: CD47-SIRPalpha protein protein interaction - Alpha assay qHTS validation (AID 1347059);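 note: bead proximity luminescence from CD47 binding SIRPalpha after compound preincubation with SIRPalpha; potency is the fitted concentration of half-maximal effect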
# Method in brief: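 Soluble extracellular domains: Avi-tag biotinylated SIRPalpha (25 nM) preincubated 30 min RT with compound, then 6His-CD47 (12.5 nM) 30 min; Ni-NTA acceptor and streptavidin donor beads (10 ug/mL) 30 min, AlphaScreen read. PBS pH 7.4, 0.05% IGEPAL.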
# [15] = target: Parathyroid hormone/parathyroid hormone-related peptide receptor (Homo sapiens) (UniProt Q03431); assay: qHTS for PTHR1 Agonists: Optimization Screen against the NCGC LOPAC library (AID 1347079);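 note: GloSensor cAMP luminescence in HEK-293 GP2 cells expressing human PTHR1 with IBMX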
# Parathyroid hormone/parathyroid hormone-related peptide receptor (Homo sapiens), sequence (Q03431 whole entry, looked up): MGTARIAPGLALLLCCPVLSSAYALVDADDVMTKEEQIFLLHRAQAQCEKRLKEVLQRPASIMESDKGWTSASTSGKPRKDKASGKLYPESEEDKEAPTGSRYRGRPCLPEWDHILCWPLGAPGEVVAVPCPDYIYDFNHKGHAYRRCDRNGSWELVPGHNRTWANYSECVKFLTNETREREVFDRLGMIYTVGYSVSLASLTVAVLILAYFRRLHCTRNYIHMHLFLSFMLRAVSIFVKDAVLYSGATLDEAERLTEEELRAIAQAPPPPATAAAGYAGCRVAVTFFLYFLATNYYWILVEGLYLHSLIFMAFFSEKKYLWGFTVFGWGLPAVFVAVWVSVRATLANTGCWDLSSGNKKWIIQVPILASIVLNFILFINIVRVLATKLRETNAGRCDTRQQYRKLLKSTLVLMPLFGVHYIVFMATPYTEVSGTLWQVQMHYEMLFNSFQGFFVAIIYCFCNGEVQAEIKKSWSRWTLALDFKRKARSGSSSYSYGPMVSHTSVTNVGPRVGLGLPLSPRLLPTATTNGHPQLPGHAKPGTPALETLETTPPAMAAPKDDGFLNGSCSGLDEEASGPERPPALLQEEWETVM
# Method in brief: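 Compounds were tested across a qHTS titration. PTHR1-expressing GP2 cells report cAMP rises via GloSensor luminescence after 1 hr compound exposure at 37C with IBMX present.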
# [16] = target: Lysine-specific demethylase 5B (Homo sapiens) (UniProt Q9UGL1); assay: Optimization screen for KDM5B Histone Demethylases FDH coupled qHTS against the LOPAC library (AID 1347166)
# Method in brief: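 KDM5BDeltaAP (200nM final) preincubated 10 min with compound, then 12.5uM H3K4Me3, 25uM a-ketoglutarate, ascorbate, Fe(II), NAD+ and FDH added; 50mM HEPES pH 7.5, 0.01% Tween-20. NADH fluorescence (340/450 nm) change over 30 min, room temperature.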
# [17] = qHTS for inhibitors of adenylyl cyclases using a fission yeast platform: a pilot screen against the NCATS LOPAC library (AID 1347410)
# Method in brief: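 Read-out: fbp1-GFP fluorescence by laser scanning cytometry (488 nm laser), a gain of signal when AC/cAMP-PKA signalling is inhibited. Strain CHP2027 expressing AC9, GNAS and PDE4D2; compounds at up to 57 µM; 18 h, 30C.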
# [18] = Validation qHTS assay for inhibitors of Activation Induced Cytidine Deaminase (AID): UDG Counterscreen signal (AID 1347427)
# Method in brief: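 Counterscreen read of UDG activity (2 U/mL, 4/3x) in the FRET deamination format with AID (1 uM, 4/3x), DJC20/DJC23 substrates (250 nM, 4x), 4 h at room temperature. NaOH stop, fluorescence at 560 ex/665 em.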
# [19] = target: Single-stranded DNA cytosine deaminase (Homo sapiens) (UniProt Q9GZX7); assay: Validation qHTS assay for inhibitors of Activation Induced Cytidine Deaminase (AID): AID signal (AID 1347429)
# Single-stranded DNA cytosine deaminase (Homo sapiens), sequence (Q9GZX7 whole entry, looked up): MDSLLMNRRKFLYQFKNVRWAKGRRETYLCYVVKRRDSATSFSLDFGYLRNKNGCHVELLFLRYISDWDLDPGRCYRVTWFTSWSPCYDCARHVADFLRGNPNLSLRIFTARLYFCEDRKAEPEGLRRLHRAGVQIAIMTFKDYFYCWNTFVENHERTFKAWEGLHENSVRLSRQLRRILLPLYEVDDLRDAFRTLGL
# Method in brief: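 In this coupled qHTS, AID deaminates a FRET-labelled ssDNA substrate in the presence of UDG over 4 hr at room temperature. Compounds span up to 114 uM final.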
# [20] = Primary qHTS for inhibitors of La Crosse Virus (LACV) - induced cell death in SH-SY5Y cells (AID 1508616);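 note: top concentration of the series differs between compounds; higher means more rescue of cells from virus-induced death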
# Method in brief: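 Readout was luminescence from ATPLite 1step added after a 6-day LACV infection (0.01 MOI) of SH-SY5Y cells that had received pin-transferred compound 24 hr after seeding.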
# [21] = Cell Viability qHTS for small molecule stabilizers of the endoplasmic reticulum resident proteome (AID 1508629); conditions: cell viability counter-screen, 100 nM thapsigargin for final 4 h;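 note: human SH-SY5Y neuroblastoma cells carrying the GLuc-SERCaMP reporter; compound exposure about 46 h in total before the viability read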
# [22] = target: Papain (Carica papaya) (UniProt P00784); assay: Primary qHTS assay for inhibitors of the protease papain (AID 1645873);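 note: papain turnover of Z-FR-AMC read as the AMC fluorescence gain over 10 min; series mostly up to about 50 µM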
# Papain (Carica papaya), sequence (P00784 whole entry, looked up): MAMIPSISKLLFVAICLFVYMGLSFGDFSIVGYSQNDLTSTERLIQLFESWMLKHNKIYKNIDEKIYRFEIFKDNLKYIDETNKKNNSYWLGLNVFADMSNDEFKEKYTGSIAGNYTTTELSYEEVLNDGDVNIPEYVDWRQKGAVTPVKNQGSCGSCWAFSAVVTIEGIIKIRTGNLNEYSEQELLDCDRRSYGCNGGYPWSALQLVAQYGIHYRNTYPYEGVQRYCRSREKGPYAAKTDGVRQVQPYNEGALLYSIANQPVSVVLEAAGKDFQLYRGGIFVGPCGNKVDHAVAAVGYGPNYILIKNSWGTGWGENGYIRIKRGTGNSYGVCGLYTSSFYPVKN
# [23] = target: Glutathione peroxidase 1 (Homo sapiens) (UniProt P07203); assay: Primary qHTS Assay for Inhibitors of Recombinant Selenoprotein Glutathione Peroxidase 1 (GPX1) (AID 1845191); note: nearly all actives have a fitted effect of over 65% in size
# Glutathione peroxidase 1 (Homo sapiens), sequence (P07203 whole entry, looked up): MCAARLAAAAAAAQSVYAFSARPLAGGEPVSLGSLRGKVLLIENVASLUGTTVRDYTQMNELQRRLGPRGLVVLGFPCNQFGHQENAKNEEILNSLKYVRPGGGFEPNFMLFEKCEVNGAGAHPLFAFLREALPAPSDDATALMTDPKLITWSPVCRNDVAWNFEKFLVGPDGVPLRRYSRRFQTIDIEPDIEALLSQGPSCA
# Method in brief: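 Recombinant GPX1 (10 nM final) was preincubated with compound for 30 min at room temperature, then reacted with 1 mM GSH, 0.5 mM CHP, 0.5 mM NADPH and 100 nM glutathione reductase; NADPH fluorescence (340/450 nm) was read at 0 and 15 min.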
# [24] = target: Phospholipid hydroperoxide glutathione peroxidase GPX4 (Homo sapiens) (UniProt P36969); assay: Primary qHTS Assay for Inhibitors of Recombinant Selenoprotein Glutathione Peroxidase 4 (GPX4) (AID 1845192); conditions: outcome: dose series up to 50 µM unless noted; note: nearly all actives have a fitted effect of over 65% in size
# Phospholipid hydroperoxide glutathione peroxidase GPX4 (Homo sapiens), sequence (P36969 whole entry, looked up): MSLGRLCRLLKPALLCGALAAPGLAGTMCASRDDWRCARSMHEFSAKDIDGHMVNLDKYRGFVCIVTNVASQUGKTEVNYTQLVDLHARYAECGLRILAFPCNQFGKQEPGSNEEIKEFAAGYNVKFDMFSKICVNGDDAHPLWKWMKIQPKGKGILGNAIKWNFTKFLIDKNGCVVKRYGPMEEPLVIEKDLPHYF
# Method in brief: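 GR-coupled readout: 100 nM GR, 1 mM GSH, 0.5 mM NADPH; NADPH fluorescence (ex 340/em 450 nm) read at t=0 and after 15 min RT. GPX4 200 nM, preincubated 30 min with compound; substrate 0.5 mM CHP.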
compound,measurement,setting,value
O=C1c2ccccc2C(=O)c2c(NCCc3ccc(O)cc3)ccc(NCCc3ccc(O)cc3)c21,outcome,[1],inactive
same,outcome,[2],inactive
same,Potency,[3],9.53 µM (active)
same,outcome,[4],inactive
same,Potency,[5],inactive
same,outcome,[6],inactive
same,outcome,[7],inactive
same,outcome,[8],inactive
same,Potency,[9],11.7 µM (active)
same,Potency,[10],12 µM (active)
same,Potency,[11],13.1 µM (active)
same,outcome,[12],inactive
same,outcome,[13],inactive
same,Potency,[14],1.85 µM (active)
same,outcome,[15],inactive
same,outcome,[16],inactive
same,outcome,[17],inactive
same,outcome,[18],inactive
same,Potency,[19],inactive
same,outcome,[20],inactive
same,max response,[21],-20.2%
same,Potency,[22],inactive
same,Potency,[23],inactive
same,Potency,[24],inactive
